PubChem BioAssay (NCATS)
Inconclusive results are not listed. Calls of active or inactive are those of the source. The call rests on the fitted dose curve; in most records, active means well fitted curve in the direction sought with a large enough effect; inconclusive means small, poorly fitted or top-dose-only effect, or another doubt; inactive means no such curve, though single readings can be large; an effect the other way counts as inactive or inconclusive.

How the values were obtained:
[1] = molecular target: Calcium and integrin-binding protein 1 (Homo sapiens) (UniProt Q99828); assay: Primary qHTS for Identification of Calcium Integrin Binding Protein 1 (CIB1) Competitor (AID 1508620);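 further: GST tagged CIB1 binding a fluorescein labelled alphaIIb integrin peptide tracer; top concentration of the series differs between compounds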
How it was run: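 CIB1-GST (1 uM final) and compound incubated 15 min at room temperature before adding FITC-alphaIIb peptide tracer (100 nM final). Competition for binding read by fluorescence polarization (ex 480, em 540) after another 15 min at room temperature.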

[2] = Primary qHTS for inhibitors of nuclear receptor binding SET domain protein 2 (NSD2) in an isogenic RCH-ACV NSD2 p.E1099K mutant (9B) (AID 1645876); further: nearly all actives have a fitted effect of over 70% in size
[3] = Primary qHTS for inhibitors of nuclear receptor binding SET domain protein 2 (NSD2) in an RCH-ACV wild type WT cells (2C) (AID 1645877); further: nearly all actives have a fitted effect of over 70% in size
On the % scale 0 is the no-effect control and ±100 the full control effect.

Sequence of Calcium and integrin-binding protein 1 (Homo sapiens) (Q99828 whole entry, looked up): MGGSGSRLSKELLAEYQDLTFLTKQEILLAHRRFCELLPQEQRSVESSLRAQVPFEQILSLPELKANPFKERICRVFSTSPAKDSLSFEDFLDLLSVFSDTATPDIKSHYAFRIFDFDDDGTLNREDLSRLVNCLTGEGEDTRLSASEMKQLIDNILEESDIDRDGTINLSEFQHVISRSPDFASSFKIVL

CC(=O)O[C@@H]1C(O)C[C@@]2(C)C(CC[C@@H](C)C23Cc2c(O)cc4c(c2O3)CNC4=O)C1(C)C (some centres undefined)
inactive: Potency [1] | Potency [2] | Potency [3]

COC(=O)C1=COC(O[C@@H]2O[C@H](CO)[C@@H](O)[C@H](O)[C@H]2O)C2C(C)C(=O)CC12 (some centres undefined)
inactive: Potency [1] | Potency [2] | Potency [3]

COc1cc2c(c(O)c1OC/C=C(\C)CC/C=C(/C)CCC=C(C)C)CN(C(CCC(=O)O)C(=O)O)C2=O (centres undefined)
inactive: Potency [1] | Potency [2] | Potency [3]

CC1(C)CC[C@]2(C(=O)O)CC[C@]3(C)C(=CCC4[C@@]5(C)C[C@@H](O)[C@H](O)[C@@](C)(CO)C5CC[C@]43C)C2C1 (some centres undefined)
inactive: Potency [1] | Potency [2] | Potency [3]

O=C(O)CCc1cc2ccoc2cc1O[C@@H]1O[C@H](CO)[C@@H](O)[C@H](O)[C@H]1O
inactive: Potency [1] | Potency [2] | Potency [3]

C=CC(C)(O)CC/C=C(\C)C(=O)O[C@@H]1[C@@H](O)[C@H](OC(C)(C=C)CC/C=C(\C)C(=O)O[C@@H]2O[C@H](CO)[C@@H](O)[C@H](O)[C@H]2O)O[C@H](CO)[C@H]1OC(=O)/C(C)=C/CCC(C)(O)C=C (some centres undefined)
inactive: Potency [1] | activity change, negative = viability loss [2] -6.17% [at 9.23 µM] | activity change, negative = cell killing [3] -2.41% [at 9.23 µM]

COc1cc(CO)ccc1O[C@@H]1O[C@H](CO)[C@@H](O)[C@H](O)[C@H]1O
inactive: Potency [1] | Potency [2] | Potency [3]

C/C=C/C=C/[C@@H]1O[C@](O)([C@H](CC)C(=O)NC/C=C/C=C(\C)[C@@H](OC)[C@@H](C)[C@@H]2O[C@H](/C=C/C=C/C=C(\C)C(=O)c3c(O)ccn(C)c3=O)[C@H](O)[C@@H]2O)[C@H](O)[C@H](O)C1(C)C
inactive: Potency [1] | outcome [2] inactive [at 9.23 µM] | outcome [3] inactive [at 9.23 µM]
